Values without a mark were called inactive. The rule behind the calls is not given here.
The compounds below were run on Aerobactin synthetase IucA (Klebsiella pneumoniae, hypervirulent) (assay: IucA enzyme inhibition, biochemical, LOPAC library, absorbance readout (AID 1346212;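 note: 100% = no compound wells and 0% = no enzyme wells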)). Details: IucA enzyme assay, absorbance (OD) readout; stronger effect = lower value;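 tested at 8 µM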.

Compound | remaining activity [%]
CC(Oc1ccc(Oc2cnc3ccc(Cl)cc3n2)cc1)C(=O)O (stereo unspecified) | 108
COc1cc([C@@H]2c3cc4c(cc3[C@@H](O[C@@H]3O[C@@H]5CO[C@@H](C)O[C@H]5[C@H](O)[C@H]3O)[C@H]3COC(=O)[C@H]23)OCO4)cc(OC)c1O | 127
CCCCCCCCCCCCCCC[C@H](O)[C@H](N)CO | 83.3
CN[C@H](CC(C)C)C(=O)N[C@H]1C(=O)N[C@@H](CC(N)=O)C(=O)N[C@H]2C(=O)N[C@H]3C(=O)N[C@H](C(=O)N[C@H](C(=O)O)c4cc(O)cc(O)c4-c4cc3ccc4O)[C@H](O)c3ccc(c(Cl)c3)Oc3cc2cc(c3O[C@@H]2O[C@H](CO)[C@@H](O)[C@H](O)[C@H]2O[C@H]2C[C@](C)(N)[C@H](O)[C@H](C)O2)Oc2ccc(cc2Cl)[C@H]1O | 98.6
COc1ccccc1N1CCN(CCCNc2cc(=O)n(C)c(=O)n2C)CC1 | 97
Cn1cnc2c(NCc3ccccc3)nc(NCCO)nc21 | 119
N#C/C(=C\c1ccc(O)c(O)c1)C(=O)NCCc1ccccc1 | 102
CNC(=O)[C@H]1O[C@@H](n2cnc3c(NCc4cccc(I)c4)nc(Cl)nc32)[C@H](O)[C@@H]1O | 103
O=c1c(O)c(-c2cc(O)c(O)c(O)c2)oc2cc(O)cc(O)c12 | 115
COc1cc2c(cc1C(F)(F)F)N(C(=O)Nc1cc(F)cc(-c3cccnc3)c1)CC2 | 120
NC(=O)C1=CN(C2OC(COP(=O)(O)OP(=O)(O)OC[C@H]3O[C@@H](n4cnc5c(N)ncnc54)C(OP(=O)(O)O)[C@H]3O)C(O)C2O)C=CC1 (stereo partly specified) | 112

Reference: PubChem BioAssay
